“And” between values parts separate entries of the source, which are not always exact repeats. Identical values can stand only once. Inconclusive results are not listed. Unmarked numbers belong to inactive results. The source made the active and inactive calls. The call rests on the fitted dose curve; in most records, active means well fitted inhibition curve with a large enough effect in the signal ratio in the repeat runs (not every such curve was filed as active); inconclusive means weak or mixed curves; inactive means flat fitted curve, though single readings scatter; the % refers to the signal ratio.
The compounds below were run against Progesterone receptor (Homo sapiens) (UniProt P06401) (assay: qHTS assay to identify small molecule antagonists of the progesterone receptor (PR) signaling pathway (AID 1346795)). Details: PR-UAS-bla HEK293T, beta-lactamase FRET ratio, 16 h; series mostly up to 92.4 µM; activity change, negative = inhibition: at the top concentration.
Sequence of Progesterone receptor (Homo sapiens) (P06401 whole entry, looked up): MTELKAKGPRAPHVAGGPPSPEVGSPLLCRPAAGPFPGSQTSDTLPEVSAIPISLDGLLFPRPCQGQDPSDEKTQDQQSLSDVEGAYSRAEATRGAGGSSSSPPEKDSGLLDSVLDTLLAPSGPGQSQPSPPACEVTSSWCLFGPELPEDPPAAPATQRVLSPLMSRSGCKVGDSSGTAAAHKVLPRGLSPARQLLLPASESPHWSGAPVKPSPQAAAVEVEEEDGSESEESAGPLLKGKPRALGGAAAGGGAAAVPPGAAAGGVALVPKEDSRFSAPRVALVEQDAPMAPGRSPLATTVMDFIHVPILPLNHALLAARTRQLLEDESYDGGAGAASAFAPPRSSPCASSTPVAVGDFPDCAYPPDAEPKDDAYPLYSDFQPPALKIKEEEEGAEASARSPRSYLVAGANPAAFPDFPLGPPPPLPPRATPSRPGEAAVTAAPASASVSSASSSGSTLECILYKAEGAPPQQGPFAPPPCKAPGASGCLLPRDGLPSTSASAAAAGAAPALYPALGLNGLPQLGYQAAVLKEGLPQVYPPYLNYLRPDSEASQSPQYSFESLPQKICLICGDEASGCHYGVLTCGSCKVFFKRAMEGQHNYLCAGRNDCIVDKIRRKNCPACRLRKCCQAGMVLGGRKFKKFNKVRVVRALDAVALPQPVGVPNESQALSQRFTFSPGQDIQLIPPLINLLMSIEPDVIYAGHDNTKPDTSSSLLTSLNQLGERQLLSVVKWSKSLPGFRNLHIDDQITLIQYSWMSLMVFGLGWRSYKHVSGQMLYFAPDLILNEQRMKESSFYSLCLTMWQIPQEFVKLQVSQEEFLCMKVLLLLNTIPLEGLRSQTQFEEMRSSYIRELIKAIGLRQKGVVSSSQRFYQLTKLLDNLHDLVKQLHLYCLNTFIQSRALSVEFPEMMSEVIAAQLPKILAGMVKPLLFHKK
Excerpt: National Center for Advancing Translational Sciences [NCATS]
NIH Chemical Genomics Center [NCGC]
U.S. Environmental Protection Agency [EPA]
National Institutes of Environmental Health Sciences [NIEHS]
National Toxicology Program [NTP]
U.S. Food and Drug Administration [FDA]
Progesterone receptor (PR), a nuclear hormone receptor, plays an important role in development, metabolic homeostasis and reproduction. […] Endocrine disrupting chemicals (EDCs) and their interactions with steroid hormone receptors like PR causes disruption of normal endocrine function. To identify the compounds that inhibit PR signaling, a PR-UAS-bla GripTite cell line i.e. PR-UAS-bla HEK293T (Invitrogen, Carlsbad, CA, USA) containing a beta-lactamase reporter gene under the control of an Upstream Activator Sequence (UAS) was used to screen Tox21 10K compound library.
Tox21 Assay Protocol Summary:
PR-UAS-bla HEK293T cells were dispensed at 3,000 cells/4 uL of assay medium containing 2% charcoal stripped FBS per well into black wall/clear-bottom 1536-well plates using a Multidrop Combi (ThermoFisher Scientific, Waltham, MA) dispenser. After the assay plates were incubated at a 37C and 5% CO2 for 6 hr, 23 nL of compounds dissolved in DMSO, positive controls or DMSO only was transferred to the assay plate by a Pintool station (Kalypsys, San Diego, CA), followed by addition of 1 uL (1nM as final concentration) of Promegestone (R5020) in assay medium using a BioRAPTR FRD (Flying Reagent Dispenser, Aurora Discovery, San Diego, CA). The plates were incubated at 37C and 5% CO2 for 16 hr. Then 1 uL of LiveBLAzer B/G FRET substrate was added using a FRD. After the plates were incubated at room temperature for 2 hours, fluorescence intensity was measured by an Envision plate reader (PerkinElmer, Shelton, CT).
On the % scale 0 is the no-effect control and ±100 the full control effect; potency means the concentration at half of the fitted maximal effect.

Row | Structure (SMILES) | activity change, negative = inhibition | Potency
1 | Clc1ccc2ccccc2c1 | -0.0876% | 
2 | CC(C)(C#N)C(C)(C)C#N | 8.1% | 
3 | CCCN(CCC)C(=O)Cc1c(-c2ccc(Cl)cc2)nc2ccc(Cl)cn12 |  | 10.6 µM (active)
4 | Nc1c(Br)cc(Br)c2c1C(=O)c1ccccc1C2=O | 9.35% [at 18.9 µM] | 
5 | Clc1ccccc1 | -0.828% | 
6 | O=[N+]([O-])c1cc(Cl)c(Cl)cc1Cl | -3.68% | 
7 | O=C(O)C(F)(F)C(F)(F)C(F)(F)C(F)(F)C(F)(F)F | 9.2% | 
8 | C[N+](C)(C)CCOC(=O)C(O)(c1ccccc1)c1ccccc1 | 11.2% [at 42.5 µM] | 
9 | C=CC(=O)OCC | 0.882% | 
10 | CCN(C(C)=O)c1cccc(-c2ccnc3c(C#N)cnn23)c1 | -10.3% [at 42.5 µM] | 
11 | C[Si](Cn1cncn1)(c1ccc(F)cc1)c1ccc(F)cc1 |  | 15.4 µM (active)
12 | O=C(O)c1ccc(=O)[nH]c1 | 7.97% [at 42.5 µM] | 
13 | CN(C)N | 14.8% | 
14 | CC(CC(C(N)=O)(c1ccccc1)c1ccccc1)N(C)C (stereo not given) | -0.272% [at 42.5 µM] | 
15 | COc1ccccc1N1CCNCC1 | 7.08% [at 42.5 µM] | 
16 | CCOP(=O)(O)C(N)=O | 4.25% | 
17 | CCOC(=O)NC(O)C(Cl)(Cl)Cl (stereo not given) | 11.8% [at 42.5 µM] | 
18 | C[N+]1(CCF)[C@@H]2CC[C@H]1CC(OC(=O)C(O)(c1ccccc1)c1ccccc1)C2 (stereo not given in full) | 6.54% [at 42.5 µM] | 
19 | OC[P+](CO)(CO)CO | -9.69% | 
20 | CN[C@@H](C)[C@H](O)c1ccccc1 | 0.806% [at 42.5 µM] | 

Row | Structure (SMILES) | activity change, negative = inhibition | Potency
21 | c1ccc2c(c1)sc1ccccc12 |  | inactive
22 | CC(C)(c1ccccc1)c1cc(-n2nc3ccccc3n2)c(O)c(C(C)(C)c2ccccc2)c1 | 0.172% [at 42.5 µM] | 
23 | C[C@H](N)[C@H](O)c1ccc(O)c(O)c1 | 12.8% [at 42.5 µM] | 
24 | CC1(C)[C@H](C(=O)O[C@H](C#N)c2cccc(Oc3ccccc3)c2)[C@@H]1C=C(Br)Br |  | 17.2 µM (active)
25 | CCOP(=S)(OCC)SCSc1cc(Cl)ccc1Cl | 0.322% | 
26 | C[CH2][Hg][S]c1ccccc1C(=O)O |  | 1.54 µM (active) and 3.35 µM (active)
27 | CC(C)(C)NCC(O)c1cc(Cl)c(N)c(C(F)(F)F)c1 (stereo not given) | 0.871% [at 42.5 µM] | 
28 | C[N+](C)(C)CC1CO1 (stereo not given) | 11% | 
29 | O=C(N[C@H]1CN2CCC1CC2)c1ccc2c(c1)OCCO2 | 9.23% | 
30 | CCCCCCCCP(=O)(O)O | -13.7% | 
31 | CC(C)c1ccc(NC(=O)N(C)C)cc1 | 7.11% | 
32 | O=CC=O | 4.59% | 
33 | CC(C)CCCCCCCOC(=O)c1ccccc1C(=O)OCCCCCCCC(C)C | 11.4% | 
34 | CCC[N+](CCC)(CCC)CCC | 4.11% | 
35 | CC(C)(C)OOC(C)(C)CCC(C)(C)OOC(C)(C)C | 4.48% | 
36 | C1CCNCC1 | 0.487% | 
37 | CCCCCCCCCCCCN=C(N)N | 1.76% [at 3.27 µM] | 
38 | C=CCc1ccc(OC(=O)Cc2ccccc2)c(OC)c1 | -1.16% | 
39 | Cc1cnc(C2=NC(C)(C(C)C)C(=O)N2)c(C(=O)O)c1 (stereo not given) | 1.78% | 
40 | Cc1ccc(N)c(C)c1 |  | inactive

From PubChem BioAssay (Tox21)
